The record followed here is PubChem BioAssay AID1626 (SRMLSC, 2009).

Out of some 220,000 compounds screened, about 2,000 (0.91%) were called active. Not shown: some 2% with an inconclusive outcome. Rule as the data show it: inconclusive = inhibition above about 80% without an active follow-up result; inactive = below that; test concentration not stated here. These entries were drawn from the full list. Entries with a potency or affinity are not part of this list.

This test can be described thus: M. tuberculosis H37Rv growth inhibitors, H37Rv strain (AID 1626).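 Also: bacteria incubated seven days before Alamar blue readout; 0% = bacteria only wells and 100% = bacteria with antibiotic wells.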 The settings on record: hits give high values, concentration not given here.
`N#CC1=C(N)NC(SCC(=O)c2ccc(Br)cc2)=C(C#N)C12CCCCC2`: the inhibition is 79.4% (inactive).
Then `N#CC1=C(N)NC(SCC(=O)c2ccc(Cl)cc2)=C(C#N)C12CCCC2`, with 21.4% (inactive).
On to `CCN(CC)CCOC(=O)c1ccc(NC(=O)c2cn(-c3ccccc3)nc2-c2cccs2)cc1`, for which the inhibition was 31.3% (inactive).
For the compound `Cc1c(CN2CCCCC2C)c(=O)n(-c2ccccc2)n1C` (stereo unspecified), the inhibition was -1.26% (inactive).
Then `Cc1cc(N2CCN(C)CC2)nc2ccc(NC(=O)c3cccnc3Cl)cc12`, with -11.1% (inactive).
Then `Cc1nc2ccc(NC(=O)N(C)c3ccccc3)cc2s1`, with 76.8% (inactive); and `CCCC(=O)Nc1nc2ccc(NC(=O)c3ccc(Br)o3)cc2s1`, with -1.78% (inactive).
Consider `Cc1cc(N2CCN(C)CC2)nc2ccc(NC(=O)c3ccc(Br)o3)cc12`, for which the inhibition was 5.2% (inactive).
Turning to `CCN1CCN(c2cc(C)c3cc(NC(=O)c4cccnc4Cl)ccc3n2)CC1`, the inhibition was -2.95% (inactive).
Regarding `Cc1nc2ccc(NC(=O)c3ccco3)cc2s1`, the inhibition is 5.89% (inactive).
Take `CNC(=O)Nc1ccc2nc(C)sc2c1`: the inhibition was -3.76% (inactive).
The same measure for `CCN1CCN(c2cc(C)c3cc(NC(=O)c4ccc(Br)o4)ccc3n2)CC1`: -5.55% (inactive).
Take `COC(=O)/C=C1\C(=O)N(c2nc3ccccc3s2)C(=S)N1c1ccc(F)cc1`: the inhibition was 3.22% (inactive).
As for `O=C(N/C(=C\c1ccccc1)C(=O)N1CCN(CCO)CC1)c1ccccc1`, the inhibition was -6.53% (inactive).
Then `Cn1cc(C(=O)NP(=O)(N2CCOCC2)N2CCOCC2)c2ccccc21`, with 4.83% (inactive).
In the case of `CCc1nc(SCc2ccc(C(=O)OC)o2)n[nH]1`, the inhibition is 1.73% (inactive).
For `COc1cc(C(=O)Nc2ccc(-n3cnnn3)c(C)c2)cc(OC)c1OC`, the inhibition was -2.46% (inactive).
Regarding `Cc1ccc2[nH]c(=O)c(CN(Cc3ccco3)S(=O)(=O)c3c(C)ccc4nsnc34)cc2c1`, the inhibition is 1.42% (inactive).
In the case of `COc1ccc(NC(=O)C/C(C)=N/NC(=O)C(=O)NC(C)C)c(OC)c1`, the inhibition is -3.77% (inactive).
On to `CCOC(=O)c1ccc(NC(=O)c2cnccn2)cc1`, for which the inhibition was 38.2% (inactive).
Then `CCOc1ccc(NC(=O)c2cnccn2)cc1`, with 7.63% (inactive); and `CCCCOC(=O)c1ccc(NC(=O)c2cnccn2)cc1`, with 79.1% (inactive); and `O=C(O)Cc1ccc(NC(=O)c2cnccn2)cc1`, with 2% (inactive).
For `COCCNc1ccc(-c2nn(C)c(=O)c3ccccc23)cc1[N+](=O)[O-]`, the inhibition is -0.74% (inactive).
For `CN1CCN(C(=O)c2ccc(N3CCCC3=O)cc2)CC1`, the inhibition was -13.8% (inactive).
Regarding `COc1c(C)cccc1C(=O)Nc1ccc(N2CCOCC2)c(Cl)c1`, the inhibition is 6.42% (inactive).

In general, inhibition refers to the drop in the measured response relative to a control, in per cent.
